Results published in PubChem BioAssay (NCATS).
Records with an inconclusive call do not appear. Calls of active or inactive are those of the source. Calls follow the shape of the dose curve; as a rule, active = well fitted cell-killing curve with a large enough effect; inconclusive = small, poorly fitted or top-dose-only effect, or effect the other way; inactive = flat fitted curve, though single readings scatter.

Legend:
Assay in all cases: Primary qHTS to identify gynecologic anti-cancer compounds using libraries of approved drugs and bioactive compounds (AID 1345084); also: nearly all actives have a fitted effect of over 55% in size
C33A = details: Gynecologic cancer cell panel viability, ATPlite luminescence, 48 h; series mostly up to 57.5 µM
How it was run: (§1)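 ATP-based viability (ATPlite), 1,000 cells/well, 16 h pre-incubation, 48 h compound at 37 C, 5% CO2, 15 min RT before read.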

CAOV3 = details: Gynecologic cancer cell panel viability, ATPlite luminescence, 48 h; series mostly up to 57.5 µM
How it was run: as §1

CASKI = details: Gynecologic cancer cell panel viability, ATPlite luminescence, 48 h; series mostly up to 57.5 µM
How it was run: as §1

Es-2 = details: Gynecologic cancer cell panel viability, ATPlite luminescence, 48 h; series mostly up to 57.5 µM
How it was run: as §1

HeLa = details: Gynecologic cancer cell panel viability, ATPlite luminescence, 48 h; series mostly up to 57.5 µM
How it was run: as §1

Hek293T = details: Gynecologic cancer cell panel viability, ATPlite luminescence, 48 h, control line for the selectivity index; series mostly up to 57.5 µM
How it was run: as §1

JEG-3 = details: Gynecologic cancer cell panel viability, ATPlite luminescence, 48 h; series mostly up to 57.5 µM
How it was run: as §1

OV90 = details: Gynecologic cancer cell panel viability, ATPlite luminescence, 48 h; series mostly up to 57.5 µM
How it was run: as §1

PA-1 = details: Gynecologic cancer cell panel viability, ATPlite luminescence, 48 h; series mostly up to 57.5 µM
How it was run: as §1

SKOV3 = details: Gynecologic cancer cell panel viability, ATPlite luminescence, 48 h; series mostly up to 57.5 µM
How it was run: as §1

Tov-21-G = details: Gynecologic cancer cell panel viability, ATPlite luminescence, 48 h; series mostly up to 57.5 µM
How it was run: as §1

Tov112D = details: Gynecologic cancer cell panel viability, ATPlite luminescence, 48 h; series mostly up to 57.5 µM
How it was run: as §1
% is scaled to controls: 0 for no effect and ±100 for the full control effect.

COc1cc(C)c(C(=O)O[C@H]2[C@@H](OC(C)=O)[C@H](n3ccc(=O)[nH]c3=O)O[C@@H]2CO)c(OC)c1
inactive: Potency (C33A) | Potency (CAOV3) | Potency (CASKI) | Potency (Es-2) | Potency (HeLa) | Potency (Hek293T) | Potency (JEG-3) | Potency (OV90) | Potency (PA-1) | Potency (SKOV3) | Potency (Tov-21-G) | Potency (Tov112D)

CC1(C)CC[C@]2(C(=O)O[C@@H]3O[C@H](CO[C@@H]4O[C@H](CO)[C@@H](O)[C@H](O)[C@H]4O[C@@H]4O[C@H](CO)[C@H](O)[C@H](O)[C@H]4O)[C@@H](O)[C@H](O[C@@H]4O[C@H](CO)[C@@H](O)[C@H](O)[C@H]4O)[C@H]3O)CC[C@]3(C)C(=CCC4[C@@]5(C)CC[C@H](O[C@@H]6OC[C@@H](O)[C@H](O)[C@H]6O)[C@@](C)(C(=O)O)C5CC[C@]43C)[C@@H]2C1 (stereo partly drawn)
inactive: activity change, negative = cytotoxicity (C33A) -13.6% [at 6.55 µM] | activity change, negative = cytotoxicity (CAOV3) 6.72% [at 6.55 µM] | activity change, negative = cytotoxicity (CASKI) -6.95% [at 6.55 µM] | activity change, negative = cytotoxicity (Es-2) 3.44% [at 6.55 µM] | activity change, negative = cytotoxicity (HeLa) 0.826% [at 6.55 µM] | activity change, negative = cytotoxicity (Hek293T) 8.22% [at 6.55 µM] | activity change, negative = cytotoxicity (JEG-3) -2.73% [at 6.55 µM] | activity change, negative = cytotoxicity (OV90) 3.06% [at 6.55 µM] | activity change, negative = cytotoxicity (PA-1) -1.12% [at 6.55 µM] | activity change, negative = cytotoxicity (SKOV3) 19.9% [at 6.55 µM] | activity change, negative = cytotoxicity (Tov-21-G) 4.04% [at 6.55 µM] | activity change, negative = cytotoxicity (Tov112D) 5.73% [at 6.55 µM]

C=C1CCC2C(C)(C(=O)O)CCCC2(C)C1CCC(C)CC(=O)O (stereo not drawn)
inactive: Potency (C33A) | Potency (CAOV3) | Potency (CASKI) | Potency (Es-2) | Potency (HeLa) | Potency (Hek293T) | Potency (JEG-3) | Potency (OV90) | Potency (PA-1) | Potency (SKOV3) | Potency (Tov-21-G) | Potency (Tov112D)

Cn1nc(C(C)(C)C)cc1C(=O)NC(Cc1cccc(Cl)c1)C(=O)NCC#N (stereo not drawn)
inactive: Potency (C33A) | Potency (CAOV3) | Potency (CASKI) | Potency (Es-2) | Potency (HeLa) | Potency (Hek293T) | Potency (JEG-3) | Potency (OV90) | Potency (PA-1) | Potency (SKOV3) | Potency (Tov-21-G) | Potency (Tov112D)

CC(=O)O[C@H]1C[C@@]2(C)[C@@H](CC[C@H]3[C@@]4(C)C=CC(=O)[C@@H](C)[C@@H]4[C@H](O)C(=O)[C@@]32C)/C1=C(/CCC=C(C)C)C(=O)O
inactive: Potency (C33A) | Potency (CAOV3) | Potency (CASKI) | Potency (Es-2) | Potency (HeLa) | Potency (Hek293T) | Potency (JEG-3) | Potency (OV90) | Potency (PA-1) | Potency (SKOV3) | Potency (Tov-21-G) | Potency (Tov112D)

CC(C)CN(C[C@@H](O)[C@H](Cc1ccccc1)NC(=O)O[C@@H]1CO[C@H]2OCC[C@H]21)S(=O)(=O)c1ccc(N)cc1
inactive: Potency (C33A) | Potency (CAOV3) | Potency (CASKI) | Potency (Es-2) | Potency (HeLa) | Potency (Hek293T) | Potency (JEG-3) | Potency (OV90) | Potency (PA-1) | Potency (SKOV3) | Potency (Tov-21-G) | Potency (Tov112D)

CC1CCN(C(=O)CC#N)CC1N(C)c1ncnc2[nH]ccc12 (stereo not drawn)
inactive: Potency (C33A) | Potency (CAOV3) | Potency (CASKI) | Potency (Es-2) | Potency (HeLa) | Potency (Hek293T) | Potency (JEG-3) | Potency (OV90) | Potency (PA-1) | Potency (SKOV3) | Potency (Tov-21-G) | Potency (Tov112D)

COc1cc(/C=C/C(=O)O[C@H]2[C@H](O)[C@@H](CO)O[C@@]2(CO)O[C@H]2O[C@H](CO)[C@@H](O)[C@H](O)[C@H]2O)ccc1O
inactive: Potency (C33A) | Potency (CAOV3) | Potency (CASKI) | Potency (Es-2) | Potency (HeLa) | Potency (Hek293T) | Potency (JEG-3) | Potency (OV90) | Potency (PA-1) | Potency (SKOV3) | Potency (Tov-21-G) | Potency (Tov112D)

CN[C@@H]1[C@H](O[C@H]2[C@H](O[C@@H]3[C@@H](O)[C@H](O)[C@@H](N=C(N)N)[C@H](O)[C@H]3N=C(N)N)O[C@@H](C)[C@]2(O)C=O)O[C@@H](CO)[C@H](O)[C@H]1O
inactive: Potency (C33A) | Potency (CAOV3) | Potency (CASKI) | Potency (Es-2) | Potency (HeLa) | Potency (Hek293T) | Potency (JEG-3) | Potency (OV90) | Potency (PA-1) | Potency (SKOV3) | Potency (Tov-21-G) | Potency (Tov112D)

O=C(NCc1cccc(O)c1)c1cc2cc(F)ccc2[nH]1
inactive: Potency (C33A) | Potency (CAOV3) | Potency (CASKI) | Potency (Es-2) | Potency (HeLa) | Potency (Hek293T) | Potency (JEG-3) | Potency (OV90) | Potency (PA-1) | Potency (SKOV3) | Potency (Tov-21-G) | Potency (Tov112D)

[N-]=[N+]=N[C@]1(CO)O[C@@H](n2ccc(=O)[nH]c2=O)[C@@H](O)[C@@H]1O
inactive: Potency (C33A) | Potency (CAOV3) | Potency (CASKI) | Potency (Es-2) | Potency (HeLa) | Potency (Hek293T) | Potency (JEG-3) | Potency (OV90) | Potency (PA-1) | Potency (SKOV3) | Potency (Tov-21-G) | Potency (Tov112D)

CC(C)(O)CC(CO)NC(=O)CC(O)CC(=O)Cc1ccccc1 (stereo not drawn)
inactive: Potency (C33A) | Potency (CAOV3) | Potency (CASKI) | Potency (Es-2) | Potency (HeLa) | Potency (Hek293T) | Potency (JEG-3) | Potency (OV90) | Potency (PA-1) | Potency (SKOV3) | Potency (Tov-21-G) | Potency (Tov112D)

CC[C@H](NC(=O)[C@H](CS(=O)(=O)CC1CC1)N[C@@H](c1ccc(F)cc1)C(F)(F)F)C(=O)C(=O)NC1CC1
inactive: Potency (C33A) | Potency (CAOV3) | Potency (CASKI) | Potency (Es-2) | Potency (HeLa) | Potency (Hek293T) | Potency (JEG-3) | Potency (OV90) | Potency (PA-1) | Potency (SKOV3) | Potency (Tov-21-G) | Potency (Tov112D)

Cc1cc(Cl)ccc1COc1ccnn1-c1cc(C(=O)O)ccn1
inactive: Potency (C33A) | Potency (CAOV3) | Potency (CASKI) | Potency (Es-2) | Potency (HeLa) | Potency (Hek293T) | Potency (JEG-3) | Potency (OV90) | Potency (PA-1) | Potency (SKOV3) | Potency (Tov-21-G) | Potency (Tov112D)
